# Key:
# Assay in all cases: DAPPL (digital affinity profiling via proximity ligation, sequencing); 10 mM Tris-HCl pH 7.5, 50 mM NaCl, 1 mM DTT, 4% glycerol, room temperature, 30 min; GST-TFs on glutathione beads, 16-mer random dsDNA library, 0.1% formaldehyde crosslink after washing; high values mean tight binding
# Conditions in all cases: protein: recombinant; tags: N-terminal GST; dsDNA, one strand shown
# ETV1 = ETV1 (Homo sapiens, UniProt P50549 1-477)
# Procedure, shortened: (§1)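 Each value of binding signal is a hexamer's read frequency for a factor divided by the same hexamer's frequency in the tag-only sample. Barcoded, bead-captured GST fusions of human transcription factors made in yeast were pooled with that sample and incubated with 200 nmole of a random double-stranded 16-mer DNA library in Tris/NaCl/DTT/glycerol buffer at room temperature for 30 min. Washing, 0.1% formaldehyde crosslinking, proximity ligation, PCR and Illumina NextSeq500 sequencing followed.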
# ERF = biological target: T1, ERF (Homo sapiens, UniProt P50548 1-548)
# T1 sequence: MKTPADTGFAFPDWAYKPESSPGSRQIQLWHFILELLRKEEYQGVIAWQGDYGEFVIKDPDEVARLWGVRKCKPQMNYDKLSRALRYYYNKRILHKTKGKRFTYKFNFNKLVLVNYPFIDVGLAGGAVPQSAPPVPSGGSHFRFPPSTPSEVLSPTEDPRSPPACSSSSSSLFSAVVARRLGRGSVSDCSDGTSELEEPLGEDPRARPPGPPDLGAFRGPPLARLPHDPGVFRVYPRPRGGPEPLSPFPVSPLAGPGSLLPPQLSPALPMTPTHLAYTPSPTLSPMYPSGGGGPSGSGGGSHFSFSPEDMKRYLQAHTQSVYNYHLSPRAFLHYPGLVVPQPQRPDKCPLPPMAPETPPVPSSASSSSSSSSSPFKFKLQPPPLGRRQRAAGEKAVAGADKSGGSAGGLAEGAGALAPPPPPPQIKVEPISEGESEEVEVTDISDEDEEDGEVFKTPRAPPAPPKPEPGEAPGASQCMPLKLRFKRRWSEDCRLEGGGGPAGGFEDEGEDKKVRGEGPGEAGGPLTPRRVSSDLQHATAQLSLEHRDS
# Procedure, shortened: as §1
# ETV3L = biological target: T2, ETV3L (Homo sapiens, UniProt Q6ZN32 1-361)
# T2 sequence: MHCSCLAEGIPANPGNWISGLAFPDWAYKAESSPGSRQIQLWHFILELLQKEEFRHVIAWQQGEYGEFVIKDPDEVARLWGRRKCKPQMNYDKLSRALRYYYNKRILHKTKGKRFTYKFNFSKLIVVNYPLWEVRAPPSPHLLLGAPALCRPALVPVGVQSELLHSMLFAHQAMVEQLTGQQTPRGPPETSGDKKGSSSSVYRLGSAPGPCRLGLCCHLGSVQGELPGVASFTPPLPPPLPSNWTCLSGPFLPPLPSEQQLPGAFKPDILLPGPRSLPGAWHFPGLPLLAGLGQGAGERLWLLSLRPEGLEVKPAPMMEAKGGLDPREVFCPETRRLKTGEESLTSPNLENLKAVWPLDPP
# Procedure, shortened: as §1
# ETS2 = biological target: T3, ETS2 (Homo sapiens, UniProt P15036 1-469)
# T3 sequence: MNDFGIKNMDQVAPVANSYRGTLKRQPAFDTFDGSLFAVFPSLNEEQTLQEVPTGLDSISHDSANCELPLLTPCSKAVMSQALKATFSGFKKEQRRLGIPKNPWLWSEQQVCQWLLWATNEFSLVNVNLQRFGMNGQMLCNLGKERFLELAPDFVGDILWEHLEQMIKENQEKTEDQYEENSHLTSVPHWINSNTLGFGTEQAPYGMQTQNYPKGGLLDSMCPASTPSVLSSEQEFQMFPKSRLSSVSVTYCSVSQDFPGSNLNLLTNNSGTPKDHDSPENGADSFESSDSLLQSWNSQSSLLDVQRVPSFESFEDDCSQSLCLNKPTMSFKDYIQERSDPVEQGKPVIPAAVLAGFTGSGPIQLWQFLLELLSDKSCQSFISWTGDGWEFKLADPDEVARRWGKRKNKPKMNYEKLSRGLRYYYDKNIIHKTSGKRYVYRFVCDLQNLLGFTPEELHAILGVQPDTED
# Procedure, shortened: as §1
# SPDEF = biological target: T4, SPDEF (Homo sapiens, UniProt O95238 1-335)
# T4 sequence: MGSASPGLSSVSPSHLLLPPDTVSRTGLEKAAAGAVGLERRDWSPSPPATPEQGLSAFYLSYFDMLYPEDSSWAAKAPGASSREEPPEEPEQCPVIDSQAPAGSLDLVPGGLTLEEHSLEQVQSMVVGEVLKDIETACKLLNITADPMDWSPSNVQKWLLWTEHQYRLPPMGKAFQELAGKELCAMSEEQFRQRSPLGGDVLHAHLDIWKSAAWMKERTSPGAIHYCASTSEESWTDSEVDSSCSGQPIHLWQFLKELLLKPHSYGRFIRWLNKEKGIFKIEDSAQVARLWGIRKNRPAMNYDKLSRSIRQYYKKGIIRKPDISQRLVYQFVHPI
# Procedure, shortened: as §1
# ETV7 = biological target: T5, ETV7 (Homo sapiens, UniProt Q9Y603 1-341)
# T5 sequence: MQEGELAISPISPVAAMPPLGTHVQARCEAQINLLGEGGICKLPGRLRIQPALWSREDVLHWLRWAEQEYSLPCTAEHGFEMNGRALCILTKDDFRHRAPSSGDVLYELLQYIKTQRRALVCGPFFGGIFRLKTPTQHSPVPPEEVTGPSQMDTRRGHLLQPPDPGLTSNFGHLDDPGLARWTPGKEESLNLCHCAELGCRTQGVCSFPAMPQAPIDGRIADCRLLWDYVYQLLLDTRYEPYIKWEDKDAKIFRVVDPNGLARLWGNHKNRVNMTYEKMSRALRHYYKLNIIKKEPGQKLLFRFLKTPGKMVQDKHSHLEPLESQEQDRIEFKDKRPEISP
# Procedure, shortened: as §1
# ELF5 = biological target: T6, ELF5 (Homo sapiens, UniProt Q9UKW6-2 1-255)
# T6 sequence: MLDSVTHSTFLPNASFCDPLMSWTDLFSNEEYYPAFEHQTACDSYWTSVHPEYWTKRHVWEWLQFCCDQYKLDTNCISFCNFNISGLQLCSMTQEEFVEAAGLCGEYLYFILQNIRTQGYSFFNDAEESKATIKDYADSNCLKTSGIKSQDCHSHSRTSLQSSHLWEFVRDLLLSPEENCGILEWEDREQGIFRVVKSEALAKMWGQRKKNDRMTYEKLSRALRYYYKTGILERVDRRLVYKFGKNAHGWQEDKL
# Procedure, shortened: as §1
# ETV3 = biological target: T7, ETV3 (Homo sapiens, UniProt P41162-2 1-143)
# T7 sequence: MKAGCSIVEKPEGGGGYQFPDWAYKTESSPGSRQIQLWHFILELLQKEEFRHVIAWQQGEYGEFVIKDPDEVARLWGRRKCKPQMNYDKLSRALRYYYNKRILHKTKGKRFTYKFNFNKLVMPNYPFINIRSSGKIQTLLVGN
# Procedure, shortened: as §1
# ETV6 = ETV6 (Homo sapiens, UniProt P41212 1-452)
# Sequence of ETV6 (P41212 whole entry): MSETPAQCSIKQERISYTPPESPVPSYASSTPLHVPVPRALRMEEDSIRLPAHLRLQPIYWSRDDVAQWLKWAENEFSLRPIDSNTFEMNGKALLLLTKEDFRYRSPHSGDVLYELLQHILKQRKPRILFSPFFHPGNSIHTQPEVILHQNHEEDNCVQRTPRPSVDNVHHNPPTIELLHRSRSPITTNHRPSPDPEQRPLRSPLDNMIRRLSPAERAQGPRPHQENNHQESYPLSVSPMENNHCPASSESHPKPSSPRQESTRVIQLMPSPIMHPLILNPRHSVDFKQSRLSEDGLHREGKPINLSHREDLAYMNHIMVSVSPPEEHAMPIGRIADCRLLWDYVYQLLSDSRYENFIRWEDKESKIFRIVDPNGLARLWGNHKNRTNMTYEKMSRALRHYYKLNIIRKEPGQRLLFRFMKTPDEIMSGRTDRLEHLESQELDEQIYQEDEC
# Procedure, shortened: as §1
# Sequence of ETV1 (P50549 whole entry, the tested form may be a part): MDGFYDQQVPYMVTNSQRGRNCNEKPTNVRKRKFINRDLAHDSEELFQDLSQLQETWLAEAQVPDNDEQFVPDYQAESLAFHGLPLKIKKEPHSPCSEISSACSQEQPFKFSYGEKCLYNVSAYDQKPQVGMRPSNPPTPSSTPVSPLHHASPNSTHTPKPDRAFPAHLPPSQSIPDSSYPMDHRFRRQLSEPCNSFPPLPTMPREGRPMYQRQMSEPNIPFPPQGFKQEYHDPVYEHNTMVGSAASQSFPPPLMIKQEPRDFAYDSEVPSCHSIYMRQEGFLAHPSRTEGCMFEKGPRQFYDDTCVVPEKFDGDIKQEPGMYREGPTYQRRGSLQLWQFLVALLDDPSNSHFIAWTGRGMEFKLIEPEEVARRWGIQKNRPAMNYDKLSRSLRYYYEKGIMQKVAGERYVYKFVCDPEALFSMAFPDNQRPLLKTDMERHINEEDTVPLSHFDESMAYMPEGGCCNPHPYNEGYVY
sequence,measurement,setting,value
GCACTT,binding signal,ETV1,"1.86 fold enrichment (6-mer frequency, TF over GST control)"
same,binding signal,ERF,"1.61 fold enrichment (6-mer frequency, TF over GST control)"
same,binding signal,ETV3L,"1.84 fold enrichment (6-mer frequency, TF over GST control)"
same,binding signal,ETS2,"1.76 fold enrichment (6-mer frequency, TF over GST control)"
same,binding signal,SPDEF,"1.91 fold enrichment (6-mer frequency, TF over GST control)"
same,binding signal,ETV7,"1.92 fold enrichment (6-mer frequency, TF over GST control)"
same,binding signal,ELF5,"1.88 fold enrichment (6-mer frequency, TF over GST control)"
same,binding signal,ETV3,"1.94 fold enrichment (6-mer frequency, TF over GST control)"
same,binding signal,ETV6,"2 fold enrichment (6-mer frequency, TF over GST control)"

# From paper PMC7862700, “An all-to-all approach to the identification of sequence-specific readers for epigenetic DNA modifications on cytosine”
